According to PubChem BioAssay (NCI):
The panel holds about 83,000 compounds, 20% with a hit somewhere; the sample as a whole holds those more often.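 96-well plates, one dose, 48 hours. Percent growth reported; active if below 10.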 Calls of active or inactive are those of the source.

Experiments:
Test in all cases: NCI-60 one-dose screen, 48 h (100 = growth as untreated, 0 = no growth, -100 = all killed)
Settings in all cases: 10 µM unless noted
HCT-15 colon = test system: HCT-15 colon
HT29 colon = test system: HT29 colon
SNB-75 CNS = test system: SNB-75 CNS
SNB-19 CNS = test system: SNB-19 CNS
U251 CNS = test system: U251 CNS
PC-3 prostate = test system: PC-3 prostate
SK-MEL-5 melanoma = test system: SK-MEL-5 melanoma
UACC-62 melanoma = test system: UACC-62 melanoma
LOX IMVI melanoma = test system: LOX IMVI melanoma
SK-MEL-28 melanoma = test system: SK-MEL-28 melanoma
EKVX NSCLC = test system: EKVX NSCLC
SN12C renal = test system: SN12C renal
UO-31 renal = test system: UO-31 renal
TK-10 renal = test system: TK-10 renal
ACHN renal = test system: ACHN renal
CAKI-1 renal = test system: CAKI-1 renal
A498 renal = test system: A498 renal
CCRF-CEM leukemia = test system: CCRF-CEM leukemia
MOLT-4 leukemia = test system: MOLT-4 leukemia

Measured: growth

CCN(CC)c1cc2oc3cc(N)cc(=N)c-3nc2cc1C
active: SK-MEL-5 melanoma -2.64% | LOX IMVI melanoma -0.53%
inactive: HCT-15 colon 37.8% | HT29 colon 86.7% | SNB-75 CNS 11.6% | SNB-19 CNS 69.7% | U251 CNS 19.4% | PC-3 prostate 39.2% | UACC-62 melanoma 30.8% | SK-MEL-28 melanoma 34.3% | EKVX NSCLC 50.5% | SN12C renal 31.1% | UO-31 renal 67.9% | TK-10 renal 13.2% | ACHN renal 17.6% | CAKI-1 renal 42.5% | A498 renal 82% | CCRF-CEM leukemia 15.3% | MOLT-4 leukemia 29.1%

O=C1NC(=O)C(c2cnc3ccccn23)=C1c1cn2c3c(cc(F)cc13)CN(C(=O)N1CCCCC1)CC2
active: A498 renal -10.5%
inactive: HCT-15 colon 56.7% | HT29 colon 22.9% | SNB-75 CNS 37.4% | SNB-19 CNS 71.1% | U251 CNS 36.3% | PC-3 prostate 41.8% | SK-MEL-5 melanoma 32.8% | UACC-62 melanoma 40.1% | LOX IMVI melanoma 27.5% | SK-MEL-28 melanoma 76.8% | EKVX NSCLC 68.6% | SN12C renal 63.2% | UO-31 renal 28.8% | TK-10 renal 56.1% | ACHN renal 39.7% | CAKI-1 renal 43.5% | CCRF-CEM leukemia 27.9% | MOLT-4 leukemia 12.1%

Cc1cc(C)n(CC(=O)Nc2ccc(-c3nc4ccccc4s3)cc2)n1
inactive: HCT-15 colon 105% | HT29 colon 108% | SNB-75 CNS 101% | SNB-19 CNS 99.8% | U251 CNS 89.7% | PC-3 prostate 86.8% | SK-MEL-5 melanoma 96.4% | UACC-62 melanoma 95.3% | LOX IMVI melanoma 97.7% | SK-MEL-28 melanoma 109% | EKVX NSCLC 108% | SN12C renal 102% | UO-31 renal 83.8% | TK-10 renal 106% | ACHN renal 114% | CAKI-1 renal 102% | A498 renal 94.6% | CCRF-CEM leukemia 98.5% | MOLT-4 leukemia 84%

COc1cc2cc(NCc3ccc(F)cc3)nc(C)c2cc1OC
inactive: HCT-15 colon 50.9% | HT29 colon 11.9% | SNB-75 CNS 101% | SNB-19 CNS 43.8% | U251 CNS 29.7% | PC-3 prostate 48.2% | SK-MEL-5 melanoma 38.3% | UACC-62 melanoma 27.8% | SK-MEL-28 melanoma 35.4% | EKVX NSCLC 78.7% | SN12C renal 51% | UO-31 renal 49.6% | TK-10 renal 46.7% | ACHN renal 60.4% | CAKI-1 renal 67% | A498 renal 27.4% | CCRF-CEM leukemia 41.9% | MOLT-4 leukemia 35.2%
active: LOX IMVI melanoma 6.57%

C/C=C/C=N/NC(=S)Nc1ccccc1
inactive: HCT-15 colon 99% | HT29 colon 106% | SNB-75 CNS 80.8% | SNB-19 CNS 102% | U251 CNS 88.4% | PC-3 prostate 88.2% | SK-MEL-5 melanoma 104% | UACC-62 melanoma 89.5% | LOX IMVI melanoma 88.6% | SK-MEL-28 melanoma 97.5% | EKVX NSCLC 101% | SN12C renal 89.3% | UO-31 renal 72.6% | TK-10 renal 112% | ACHN renal 99.2% | CAKI-1 renal 92.1% | A498 renal 120% | CCRF-CEM leukemia 91.8% | MOLT-4 leukemia 99.2%

CN(C)CCOC(=O)Nc1nc2ccc(Sc3ccccc3)cc2[nH]1
active: HT29 colon 1.58% | SNB-75 CNS -10.2% | A498 renal -3.9%
inactive: HCT-15 colon 33.2% | SNB-19 CNS 36.4% | U251 CNS 26.5% | PC-3 prostate 28% | SK-MEL-5 melanoma 19.3% | UACC-62 melanoma 42.4% | LOX IMVI melanoma 32.1% | SK-MEL-28 melanoma 63.7% | EKVX NSCLC 47.1% | SN12C renal 40.5% | UO-31 renal 31.5% | TK-10 renal 49.4% | ACHN renal 46.2% | CAKI-1 renal 33.9% | CCRF-CEM leukemia 22.4% | MOLT-4 leukemia 41%

NC(=O)Nc1cc(-c2cccc(F)c2)sc1C(=O)N[C@H]1CCCNC1
active: HCT-15 colon -10.6% | HT29 colon -24% | SNB-75 CNS -89.8% | SNB-19 CNS -26.7% | U251 CNS -62% | SK-MEL-5 melanoma -27.5% | UACC-62 melanoma -21.1% | LOX IMVI melanoma -75.2% | EKVX NSCLC 4.42% | SN12C renal -5.05% | UO-31 renal -95.4% | TK-10 renal -66.3% | ACHN renal 3.94% | CAKI-1 renal -82.3% | A498 renal -83.7% | CCRF-CEM leukemia 4.63% | MOLT-4 leukemia 2.79%
inactive: PC-3 prostate 16.2% | SK-MEL-28 melanoma 14.2%

Cc1cc(Nc2nc(N[C@@H](C)c3ncc(F)cn3)ncc2Cl)n[nH]1
inactive: HCT-15 colon 58.4% | HT29 colon 39.1% | SNB-75 CNS 88.3% | SNB-19 CNS 80.9% | U251 CNS 52.7% | PC-3 prostate 81.8% | SK-MEL-5 melanoma 95.9% | UACC-62 melanoma 65% | LOX IMVI melanoma 37.9% | SK-MEL-28 melanoma 87.8% | EKVX NSCLC 99.6% | SN12C renal 77.6% | UO-31 renal 51% | TK-10 renal 82.8% | ACHN renal 63.4% | CAKI-1 renal 70.1% | CCRF-CEM leukemia 76.6% | MOLT-4 leukemia 62.3%
active: A498 renal -2.39%

CCc1cc2c(cc1N1CCC(N3CCOCC3)CC1)C(C)(C)c1[nH]c3cc(C#N)ccc3c1C2=O
inactive: SNB-19 CNS 20.2% | SK-MEL-5 melanoma 10.2% | EKVX NSCLC 15.9% | CCRF-CEM leukemia 22.4% | MOLT-4 leukemia 25.4%
active: HCT-15 colon 7.91% | HT29 colon -58% | SNB-75 CNS -90.3% | U251 CNS -19.5% | PC-3 prostate 4.07% | UACC-62 melanoma -16.4% | LOX IMVI melanoma -16.2% | SK-MEL-28 melanoma -27.2% | SN12C renal -14.9% | UO-31 renal -67.2% | TK-10 renal -12.1% | ACHN renal -27.3% | CAKI-1 renal -46.7% | A498 renal -37.1%

COc1cccc(NC(=O)Nc2ccc(Nc3ncnc4sc5c(c34)CCN(C(=O)CCl)C5)cc2)c1
inactive: HCT-15 colon 118% | HT29 colon 90.2% | SNB-75 CNS 86.4% | SNB-19 CNS 102% | U251 CNS 95.5% | PC-3 prostate 90.7% | SK-MEL-5 melanoma 106% | UACC-62 melanoma 94.8% | LOX IMVI melanoma 94.1% | SK-MEL-28 melanoma 117% | EKVX NSCLC 109% | SN12C renal 96.3% | UO-31 renal 66.6% | TK-10 renal 122% | ACHN renal 88.7% | CAKI-1 renal 94.2% | A498 renal 93.1% | CCRF-CEM leukemia 88.4% | MOLT-4 leukemia 92.8%

O=C1NC(=O)[C@@H](c2cn3c4c(cccc24)CCC3)[C@@H]1c1c[nH]c2ccccc12
inactive: HCT-15 colon 16.8% | SNB-19 CNS 27.3% | PC-3 prostate 21.1% | UACC-62 melanoma 33.9% | LOX IMVI melanoma 19.2% | SK-MEL-28 melanoma 61.3% | EKVX NSCLC 31.4% | SN12C renal 31.1% | UO-31 renal 45.9% | TK-10 renal 43% | ACHN renal 35.7% | CAKI-1 renal 27% | A498 renal 11.8% | CCRF-CEM leukemia 20.9% | MOLT-4 leukemia 18.6%
active: HT29 colon 0.272% | SNB-75 CNS 5.51% | U251 CNS 8.44% | SK-MEL-5 melanoma 3.82%

O=C(CNc1nc2ccccc2s1)Nc1ccc(-c2nc3ccccc3s2)cc1
inactive: HCT-15 colon 105% | HT29 colon 109% | SNB-75 CNS 99% | SNB-19 CNS 100% | U251 CNS 89.1% | PC-3 prostate 95% | SK-MEL-5 melanoma 103% | UACC-62 melanoma 94.6% | LOX IMVI melanoma 75.8% | SK-MEL-28 melanoma 113% | EKVX NSCLC 110% | SN12C renal 103% | UO-31 renal 80.5% | TK-10 renal 96.7% | ACHN renal 107% | CAKI-1 renal 100% | A498 renal 93.8% | CCRF-CEM leukemia 111% | MOLT-4 leukemia 84.2%

COc1cc(CCc2cc(NC(=O)c3ccc(N4C[C@@H](C)N[C@@H](C)C4)cc3)n[nH]2)cc(OC)c1
active: HT29 colon 4.25% | SNB-75 CNS 6.83% | LOX IMVI melanoma -30.9% | UO-31 renal 9.25% | A498 renal -1.03%
inactive: HCT-15 colon 53.5% | SNB-19 CNS 83.4% | U251 CNS 45.2% | PC-3 prostate 47.2% | SK-MEL-5 melanoma 17.3% | UACC-62 melanoma 45.4% | SK-MEL-28 melanoma 35.7% | EKVX NSCLC 84.7% | SN12C renal 31.1% | TK-10 renal 57.6% | ACHN renal 39.5% | CAKI-1 renal 20.4% | CCRF-CEM leukemia 29.6% | MOLT-4 leukemia 10.6%

Cc1cc(Oc2ccccc2)ccc1Nc1ncnc2ccc(-c3cnc(Cl)c(NS(C)(=O)=O)c3)cc12
inactive: HCT-15 colon 21.6% | HT29 colon 15.8% | SNB-19 CNS 32.4% | U251 CNS 29.4% | PC-3 prostate 25.3% | UACC-62 melanoma 10.5% | EKVX NSCLC 21.3% | SN12C renal 35.6% | ACHN renal 30.4% | CCRF-CEM leukemia 21.2%
active: SNB-75 CNS 0.0921% | SK-MEL-5 melanoma -25.3% | LOX IMVI melanoma -3.68% | SK-MEL-28 melanoma 7.7% | UO-31 renal 3.47% | TK-10 renal 4.28% | CAKI-1 renal 2.11% | A498 renal -30.8% | MOLT-4 leukemia -0.671%

C#Cc1cccc(Nc2ncnc3cc(OCCOC)c(OCCOC)cc23)c1
active: TK-10 renal -6.62% | CAKI-1 renal 6.29%
inactive: HCT-15 colon 39.3% | HT29 colon 53.2% | SNB-75 CNS 71.6% | SNB-19 CNS 79.8% | U251 CNS 68.8% | PC-3 prostate 73.4% | SK-MEL-5 melanoma 77.1% | UACC-62 melanoma 50.9% | LOX IMVI melanoma 47.2% | SK-MEL-28 melanoma 86.8% | EKVX NSCLC 39.6% | SN12C renal 50.5% | UO-31 renal 17.3% | ACHN renal 11.3% | A498 renal 20.2% | CCRF-CEM leukemia 71.2% | MOLT-4 leukemia 56.1%

COc1cc2c(Nc3ccc(Br)cc3F)ncnc2cc1OCC1CCN(C)CC1
active: HT29 colon 5.35% | SNB-75 CNS -59.8% | U251 CNS 8.98% | SK-MEL-5 melanoma -66.3% | UACC-62 melanoma -45.8% | LOX IMVI melanoma -45.6% | SK-MEL-28 melanoma -79.7% | UO-31 renal -88.3% | TK-10 renal -4.33% | ACHN renal 9.47% | CAKI-1 renal 0.316% | A498 renal -71.1%
inactive: HCT-15 colon 11.6% | SNB-19 CNS 37.6% | PC-3 prostate 39.1% | EKVX NSCLC 35.4% | SN12C renal 16.9% | CCRF-CEM leukemia 14.5% | MOLT-4 leukemia 18.1%
